Screens deposited in PubChem by National Center for Advancing Translational Sciences (NCATS).
SARS PLP yeast – qHTS of Yeast-based Assay for SARS-CoV PLP; S. cerevisiae expressing SARS-CoV PLpro, growth rescue; AID 485353, 2010; hit rate 0.19% among 330,000; Potency, µM (top dose mostly 32.9 µM), inactives show at the highest dose activity, positive = growth rescue, usual class: activators; calls by dose curve; note: potency is the fitted concentration of half-maximal effect; 0% is about no effect; nearly all actives have a fitted effect of over 55% in size
AMA1 RON2 block – qHTS for Inhibitors of AMA1-RON; Towards Development of Antimalarial Drug Lead: Primary Screen | Plasmodium falciparum AMA1 (3D7) - RON2 peptide interaction | AID 720542, 2013 | hit rate 0.2% among 360,000 | AlphaScreen AMA1-biotinylated RON2 peptide binding | Potency, µM (doses to about 58.2 µM), without a hit: at the top dose activity change, negative = inhibition, actives largely listed as inhibitors;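 note: potency is the fitted concentration of half-maximal effect; 0% = vehicle wells and -100% = peptide control; nearly all actives have a fitted effect of over 45% in size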
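AMA1 (3D7) with his tag at 25 nM final met compounds first, then biotinylated RON2 peptide at 25 nM; detection used donor plus acceptor beads, 10 µg/mL apiece, read by AlphaScreen after 30 min at room temperature.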
Pf growth 96h – Primary qHTS for delayed death inhibitors of the malarial parasite plastid, 96 hour incubation; hit rate 6.9% among 320,000; P. falciparum luciferase reporter growth, 96 h; Potency, µM (titrated, usually from 28.7 µM), inactives show at the top dose activity change, negative = inhibition, hits mostly inhibitors; note: potency is the fitted concentration of half-maximal effect; % is set by controls: 0 for no effect and ±100 for the full control effect
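Luminescence readout: decreased luciferase signal marks inhibited growth of reporter-expressing P. falciparum in infected red cells (2% hematocrit, 0.05% parasitemia final), exposed to compound two generations (96 h, 37 C, 5% CO2).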
Cycloheximide cs – Cycloheximide Counterscreen for Small Molecule Inhibitors of Shiga Toxin. cell reporter, cycloheximide protein synthesis inhibition counterscreen. max response, %. hit rate 12% among 300,000. AID 2314, 2010; in the data active = max response mostly above about 13%, no sharp cut-off; inactive = mostly below about 14%; note: read at 38.3 µM for the half of the compounds with a filed dose; 0% is about no effect
Shiga inhibitor – A qHTS for Small Molecule Inhibitors of Shiga Toxin; Vero cells, Shiga toxin protein synthesis inhibition reporter; inhibition, % at 38.7 µM; hit rate 9.2% among 290,000; in the data active = inhibition mostly above about 28%, no sharp cut-off; inactive = mostly below about 43%; note: 0% is about no effect
Pf growth 48h – Primary qHTS for delayed death inhibitors of the malarial parasite plastid, 48 hour incubation | P. falciparum luciferase growth in erythrocytes, 48 h | Potency, µM (highest dose often 28.7 µM), inactives show at the top dose activity change, negative = inhibition, hits mostly inhibitors | hit rate 5.9% among 310,000 | AID 504832, 2011; note: potency is the fitted concentration of half-maximal effect; % is set by controls: 0 for no effect and ±100 for the full control effect
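Luciferase-expressing parasites in RBCs, 2% Hct / 0.1% parasitemia final; RPMI 1640 + 0.5% Albumax; 37 C, 5% CO2, one generation; luminescence read-out, lower signal = inhibition.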
An asterisk follows results filed as active; ? = inconclusive; / = no result given; [ ] = remark or other dose. Shown are actives, neighbours in structure and some others; about 19% of the full set was active somewhere. Unless noted, calls come from the whole dose curve; as a rule, active = well fitted curve in the direction sought with a large enough effect; inconclusive = small, poorly fitted or top-dose-only effect, or another doubt; inactive = no such curve, though single readings can be large; an effect the other way counts as inactive or inconclusive.

SMILES	SARS PLP yeast	AMA1 RON2 block	Pf growth 96h	Cycloheximide cs	Shiga inhibitor	Pf growth 48h
C#CCN(Cc1ccco1)C(=O)c1cc(COc2ccc(F)cc2Cl)on1	1.1%	-4.9%	11.5%	14.9	47.5*	?
COc1ccc(C(=O)OC(C(=O)c2ccc(C)cc2)c2ccccc2)cc1 (centres undefined)	1.6%	9.7%	7.1%	2.8	-7.7	?
Cc1ccc(C(=O)Nc2ccccc2C(=O)NC(C(=O)O)C(C)C)cc1 (centres undefined)	-1.7%	-7.1%	?	20.6	48.3*	11.7µM*
Cc1ccc(N=Cc2cccc(O)c2O)c(C)c1	-15.2%	/	11.7µM*	24.7	36.7*	?
Cc1cc(Nc2ccc3c(c2)OCCO3)c2cccc(C)c2n1	8.5%	1.3%	?	-2.8	32.8	?
CCOc1ccc(CCNC(=O)CCCN2C(=O)c3ccccc3C2=O)cc1OCC	-2.9%	-5.2%	3.2%	-2.7	-10.3	-14.8%
O=C(NCCN1CCCC1)c1ccc2c(c1)N(Cc1cccc(Cl)c1)C(=O)c1ccccc1S2(=O)=O	-0.4%	-11.2%	0.0%	-0.9	-7.7	8.28µM*
Cc1ccc(C)c(S(=O)(=O)NCC(=O)Nc2sc3c(c2C(N)=O)CCC(C)C3)c1 (centres undefined)	-0.8%	8.9%	/	1.4	-13.9	24.4%
Cc1ccc(S(=O)(=O)N2C[C@@H]3[C@H]4CC[C@H](C4)[C@@H]3[C@@H](C)C2CC(=O)c2ccccc2)cc1 (some centres undefined)	-1.8%	-0.5%	/	/	/	/
COC(=O)[C@@H](c1ccccc1)N(C)S(=O)(=O)c1cccc(S(=O)(=O)N(C)[C@@H](C(=O)OC)c2ccccc2)c1	-0.8%	10.0%	?	1.2	-5.7	13.1µM*
CC(C)(C)c1ccc(OCC(=O)O)cc1	-2.4%	-0.7%	24.5%	-2.6	-17.1	?
O=C(N/N=C/c1ccc([N+](=O)[O-])o1)c1cn(-c2ccccc2)nc1-c1ccccc1	18.3%	11.8%	?	-3.1	-13.7	?
O=C(COC(=O)c1ccc(=O)[nH]c1)Nc1cccc(S(=O)(=O)N2CCOCC2)c1	0.3%	42.1%	7.0%	6.5	-1.1	?
COc1ccc(S(=O)(=O)N2CCN(C(=O)c3ccco3)CC2)c(C)c1C	-1.6%	-3.8%	133.8%	0.5	-9.3	-2.9%
CCn1c(=NC(=O)c2ccc(S(=O)(=O)N(C)C)cc2)sc2cccc(OC)c21	-2.0%	-13.0%	?	12.5	10.1	8.28µM*
O=C(NNS(=O)(=O)c1ccc(F)cc1)C1CCN(Cc2cccc(F)c2)CC1	0.1%	14.1%	-25.7%	-1.4	17.6	4.4%
Clc1ccccc1Nc1nnc(-c2ccncc2)s1	-84.1%	-4.6%	22.3%	40.8*	28.3*	76.1%
COc1cccc(-c2nc(-c3ccc(NC(=O)c4cccs4)cc3)no2)c1	-1.2%	7.0%	4.15µM*	55.6*	64.5*	15.9%
C=CCn1c(CSc2nc3ccccc3s2)nnc1SCC(=O)NCc1ccccc1	-2.2%	-1.3%	10.4µM*	0.8	8.5	/
CCN(CC)CCN(C(=O)c1ccc2c(c1)CCCC2)c1nc2ccc(F)cc2s1	1.6%	-16.2%	?	16.3	42.1	?
O=C(COC(=O)Cc1ccsc1)Nc1cccc(F)c1	3.6%	0.0%	6.6%	/	/	27.8%
Cc1cccc2c3nc4ccccc4nc3n(C)c12	-0.8%	14.7%	55.1%	18.0	23.3	75.7%
O=C1CC(c2ccccc2)c2cc(O)ccc2O1 (centres undefined)	-10.1%	-2.9%	10.4µM*	-2.1	-2.6	-14.2%
CCCCc1nnc(NC(=O)C2CC(=O)N(Cc3ccccc3)C2)s1 (centres undefined)	?	-3.1%	10.4µM*	-3.0	-5.3	?
COc1ccc(/C=C/C(=O)C23CC4CC(CC(C4)C2)C3)cc1CN1CCOCC1	6.6%	?	20.9%	-1.5	-11.1	13.1µM*
SMILES	SARS PLP yeast	AMA1 RON2 block	Pf growth 96h	Cycloheximide cs	Shiga inhibitor	Pf growth 48h
Cc1ccc(C2=NS(=O)(=O)N(C)C(C(=O)NCc3ccc4c(c3)OCO4)=C2)cc1	-9.0%	-7.1%	0.2%	-4.7	-0.9	7.6%
CCCn1nnc(NC(=O)COc2ccccc2Cl)n1	-3.7%	0.0%	/	24.3*	61.9*	17.5%
CC(C)(C)c1cc2nc(NCc3cccc(Cl)c3)ccn2n1	/	6.7%	/	/	/	/
CCOC(=O)c1c(C)[nH]c(C)c1S(=O)(=O)NCCc1ccco1	-4.5%	-3.6%	-16.7%	-1.9	-1.6	12.1%
COc1cccc(C2=NOC(C(=O)Nc3ccc(C(C)=O)cc3)C2)c1 (centres undefined)	-8.2%	3.6%	15.4%	47.8*	53.5*	-20.5%
O=C1CC(NNC(=O)c2cccc(F)c2)C(=O)N1 (centres undefined)	0.8%	-8.0%	10.8%	10.8*	23.9	?
C=CCn1c2ccccc2c2nnc(SCCN3CCCCC3)nc21	5.3%	8.1%	10.4µM*	5.2	/	?
CCCn1c(NCc2cccc(OC)c2OC)nc2ccccc21	-2.0%	-9.0%	3.1%	24.9	48.6	?
Cc1nonc1CN(C)C(=O)c1cc(COc2ccc(F)cc2Cl)on1	4.0%	-8.0%	-16.4%	45.5*	57.5*	17.0%
CCCCn1c(N)c(N(CCOC)C(=O)c2cccc(S(=O)(=O)N(C)c3ccc(C)cc3)c2)c(=O)[nH]c1=O	/	1.8%	9.28µM*	/	/	6.57µM*
COc1ccc(CNC(=O)c2ccc(CNc3c(NC4CCCCC4)c(=O)c3=O)cc2)cc1	-15.5%	-8.4%	?	45.6*	35.7	14.0%
O=C(Nc1ccccc1)C1=C[C@H](C2CCCCC2)C[C@H](OCc2ccc(CO)cc2)O1	-0.9%	-23.4%	?	43.4*	55.1*	?
C#CC(C)(CC)NC(=O)c1cc2cccc(CC=C)c2oc1=O (centres undefined)	-4.2%	0.0%	?	-0.9	-3.7	?
CCOc1cc(/C=N\NC(=O)Cc2ccccc2)ccc1OCC(=O)Nc1ccc(C)c(C)c1	1.3%	19.1%	/	-1.4	-21.5	-17.0%
N/C(Cc1ccc([N+](=O)[O-])cc1)=N\OC(=O)Cc1ccc(Cl)cc1	-100.8%	12.6%[11.6 µM]	23.6%	2.2	17.5	-10.7%
O=C(O)c1cccc(N2C(=O)CSC2=S)c1	-1.3%	10.2%	5.86µM*	18.5*	37.1	/
O=C(CC1CCCCC1)NCc1ccccn1	0.5%	11.7%	?	-2.3	2.1	3.5%
CCn1c(O)c(/C=N/N=C/c2ccc(OC)cc2)c2cc(C3=NNC(=O)CC3)ccc21	1.0%	-19.3%	5.1%	-1.8	3.9	-0.2%
CC(NC(=O)c1ccccc1Cl)NC(=O)c1ccccc1Cl	-1.5%	12.7%	10.3%	-0.8	-10.6	10.5%
C[C@H](CO)N1C[C@H](C)[C@@H](CN(C)C(=O)Nc2ccc(C(F)(F)F)cc2)Oc2c(NS(=O)(=O)c3ccc(F)cc3)cccc2C1=O	-5.6%	10.2%	/	/	/	/
NC(=O)CC(NC(=O)c1ccccc1)c1ccc(NCCc2ccc(Cl)cc2)c([N+](=O)[O-])c1 (centres undefined)	0.6%	-9.5%	?	-4.7	-8.1	13.1µM*
CCS(=O)(=O)N1CCc2nc(-c3ccccc3)sc2C1	-1.2%	-5.7%	392.0%	47.7*	72.4*	170.4%
N#Cc1nc(-c2cccs2)oc1NCCN1CCOCC1	-0.6%	18.0%	/	1.9	-10.1	0.9%
